Reference: PubChem BioAssay (NCI)
About 83,000 compounds went through this panel and 20% of them were active in at least one assay; those are over-represented in the sample as a whole.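 Cell lines were cultured in 96-well plates, exposed to a single compound concentration, and assessed for percent growth 48 hours later.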 Unmarked numbers belong to inactive results. Active and inactive are the calls of the source. Rule for the calls: active = growth percent below 10; inactive = the rest.

These molecules were tested on NCI-H322M lung (assay: NCI-60 one-dose screen, 48 h (100 = growth as untreated, 0 = no growth, -100 = all killed)). Details: 10 µM unless noted.

Structure (SMILES)	growth
COc1cc(NCCCN=C(N)N)c2ncccc2c1	74%
ClCCN(CCCl)c1nc(Cl)c(C2CC(c3ccccc3)=NN2c2cc(Cl)cc(Cl)c2)s1 (stereo not given)	97.8%
CCCCCCCC(=O)OCC(=O)[C@]1(O)Cc2c(O)c3c(c(O)c2[C@@H](OC2CC(N)C(O)C(C)O2)C1)C(=O)c1c(OC)cccc1C3=O (stereo not given in full)	-72.8% (active)
COC[C@@H]1C[C@@]2(C)[C@@H](CC[C@@H]3[C@@H]2CC[C@@]2(C)[C@H]3CC[C@]2(C)O)CC1=O	105%
C[C@]12CC[C@@H]3c4ccc(Oc5nc(N6CC6)nc(N6CC6)n5)cc4CC[C@H]3[C@@H]1CCC2=O	44.2%
O=C1OCC2=C1C(c1ccccc1)c1cc3c(cc1N2)OCO3 (stereo not given)	46.9%
CCC1(C)CC(CCNCc2ccccc2O)(c2ccc(C)cc2)CCO1 (stereo not given)	108%
ClCCN(CCCl)Cc1ccc(Nc2ccnc3cc(Cl)ccc23)cc1	79%
c1ccc(Nc2nc(-c3ccccc3)c[se]2)cc1	69.8%
CCN(CC)CCOC(=O)C(OC(C)C)(c1ccccc1)c1ccccc1	99.6%
CCCc1cc(O)c2c3c(c(=O)oc2c1)CN(C)CC3	42.9%
ClCCN(CCCl)c1ccc(/C=N/Nc2ncnc3nc[nH]c23)cc1	97.7%
CCC1(C(C)C)C(=O)NC(=S)NC1=O	106%
CC(C)(N)Cc1ccccc1	105%
CC1(C)N=C(N)N=C(N)N1c1cccc(CCCCc2ccc(Cl)c(S(=O)(=O)F)c2)c1	54.9%
